# Measurements as given in PubChem BioAssay (EPA / NIEHS).
# Calls of active or inactive are those of the source. Rule for the calls: active = hit-call score of the fitted dose curve at least 0.9, where 1 is the maximum; inactive = score below 0.9.
# Tests used:
# [1] = APR_HepG2_NuclearSize_72hr: Apredica 72-hour HepG2 Assay for Nuclear Size (AID 2282925); details: high-content imaging, actives raise or lower the signal
# Method in brief: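 Read-out: nuclear diameter from Hoechst 33342 images (ArrayScan, 20x, six fields/well), via cell-cycle image analysis. HepG2 were dosed 0.39–200 uM for 72 hr in 0.5% DMSO. Bidirectional fit relative to DMSO.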
# [2] = target: CCAAT/enhancer-binding protein beta (Homo sapiens) (UniProt P17676); experiment: ATG_C_EBP_CIS: Attagene CIS-FACTORIAL HepG2 Assay for human CCAAT/Enhancer Binding Protein (C/EBP) beta (AID 2282927); details: HepG2 Attagene cis-factorial transcription factor reporter; actives raise or lower the signal
# Chain of CCAAT/enhancer-binding protein beta (Homo sapiens) (P17676 whole entry, looked up): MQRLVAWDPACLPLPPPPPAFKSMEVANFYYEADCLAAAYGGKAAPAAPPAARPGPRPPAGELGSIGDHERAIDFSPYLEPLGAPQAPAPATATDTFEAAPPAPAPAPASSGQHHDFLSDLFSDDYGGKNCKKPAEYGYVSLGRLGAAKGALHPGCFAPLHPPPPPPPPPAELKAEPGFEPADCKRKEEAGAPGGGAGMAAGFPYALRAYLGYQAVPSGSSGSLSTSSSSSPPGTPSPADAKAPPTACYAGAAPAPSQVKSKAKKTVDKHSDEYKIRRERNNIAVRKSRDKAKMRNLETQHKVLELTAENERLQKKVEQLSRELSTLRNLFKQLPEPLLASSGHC
# Method in brief: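 HepG2, transient MRTU transfection, 24 h treatment. RT-PCR plus CE fluorescence; DMSO negative control, bidirectional fit.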
# [3] = ATG_CMV_CIS: Attagene CIS-FACTORIAL HepG2 Assay for human CMV (Internal Marker) (AID 2282928); details: HepG2 CMV promoter reporter, transcription factor profiling; actives raise or lower the signal;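 note: endpoint acts as a background internal control marker rather than a target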
# Method in brief: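 Bidirectional fits against DMSO are applied to reporter mRNA, read by RT-PCR with capillary electrophoresis, from HepG2 cells exposed 24 h. The endpoint serves as an internal CMV background marker within the cis-factorial reporter panel.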
# [4] = ATG_DR4_LXR_CIS: Attagene CIS-FACTORIAL HepG2 Assay for human Liver X Receptor (LXR), DR4 submotif (AID 2282929); details: HepG2 Attagene DR4 cis-reporter, mRNA transcription; actives raise or lower the signal
# Method in brief: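 Readout: reporter transcript fluorescence after RT-PCR and capillary electrophoresis, fitted bidirectionally against DMSO controls. Human HepG2 liver cells carried transiently transfected multiplexed reporter constructs; endogenous transcription factor activity measured 24 h post-dosing.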
# [5] = target: Aryl hydrocarbon receptor (Homo sapiens) (UniProt P35869); experiment: ATG_Ahr_CIS: Attagene CIS-FACTORIAL HepG2 Assay for human Aryl Hydrocarbon Receptor (Ahr) (AID 2282930); details: HepG2 AhR cis-factorial reporter transcription; actives raise or lower the signal
# Chain of Aryl hydrocarbon receptor (Homo sapiens) (P35869 whole entry, looked up): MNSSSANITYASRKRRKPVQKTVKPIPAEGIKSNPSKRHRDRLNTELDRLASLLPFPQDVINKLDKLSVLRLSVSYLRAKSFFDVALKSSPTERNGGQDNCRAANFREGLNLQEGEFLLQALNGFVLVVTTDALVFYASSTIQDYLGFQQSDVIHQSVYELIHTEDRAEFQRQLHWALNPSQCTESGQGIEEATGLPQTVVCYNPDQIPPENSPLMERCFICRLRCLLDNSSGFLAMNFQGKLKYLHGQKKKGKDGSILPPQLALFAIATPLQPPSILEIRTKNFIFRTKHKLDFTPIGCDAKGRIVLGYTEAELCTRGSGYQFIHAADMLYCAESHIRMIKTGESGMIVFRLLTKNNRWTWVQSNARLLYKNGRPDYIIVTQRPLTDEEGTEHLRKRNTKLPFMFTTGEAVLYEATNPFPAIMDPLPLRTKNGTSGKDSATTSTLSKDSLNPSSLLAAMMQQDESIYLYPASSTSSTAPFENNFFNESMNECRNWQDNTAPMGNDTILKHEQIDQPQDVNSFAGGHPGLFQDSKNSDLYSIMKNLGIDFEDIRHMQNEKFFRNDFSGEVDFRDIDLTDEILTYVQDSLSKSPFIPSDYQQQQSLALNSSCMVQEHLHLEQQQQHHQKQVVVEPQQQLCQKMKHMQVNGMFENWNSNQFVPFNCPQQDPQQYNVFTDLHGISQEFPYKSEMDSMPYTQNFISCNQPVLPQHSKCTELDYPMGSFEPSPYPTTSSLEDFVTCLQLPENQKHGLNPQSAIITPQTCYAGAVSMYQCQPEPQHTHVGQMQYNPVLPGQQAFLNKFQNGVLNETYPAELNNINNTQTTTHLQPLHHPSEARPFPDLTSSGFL
# Method in brief: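 Endogenous factor activity is tracked through cis-promoter reporter units transfected into HepG2 cells. Transcript levels at 24 h are read by fluorescent RT-PCR and capillary electrophoresis, with activity in either direction scored relative to DMSO.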
# [6] = ATG_AP_1_CIS: Attagene CIS-FACTORIAL HepG2 Assay for human Activator Protein 1 (AP-1) (AID 2282931); details: HepG2 Attagene cis-factorial AP-1 reporter mRNA; actives raise or lower the signal
# Method in brief: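 Reporter transcripts were measured 24 h after dosing by RT-PCR and capillary electrophoresis of fluorescent fragments. Cells: HepG2 carrying transfected cis-regulated reporter constructs reading endogenous factor activity. Gain or loss fitted against DMSO.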
# [7] = ATG_AP_2_CIS: Attagene CIS-FACTORIAL HepG2 Assay for human Activator Protein 2 (AP-2) (AID 2282932); details: HepG2 AP-2 cis-reporter, Attagene transcription factor profiling; actives raise or lower the signal
# Method in brief: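 Liver-derived HepG2 line, cis-reporter system measuring endogenous factors; 24 h dosing; reporter mRNA detected by fluorescent RT-PCR and capillary electrophoresis.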
# [8] = ATG_BRE_CIS: Attagene CIS-FACTORIAL HepG2 Assay for human Bone Morphogenetic Protein (BMP) Response Element (BRE) (AID 2282933); details: HepG2 BMP response element reporter, Attagene transcription factor profiling; actives raise or lower the signal
# Method in brief: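 HepG2 cells transiently transfected with multiplexed cis-element reporter units were dosed with chemical for 24 h. Reporter mRNA was measured by RT-PCR with fluorescent labelling, HpaI digestion and capillary electrophoresis; bidirectional fitting relative to DMSO.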
# [9] = target: Retinoic acid receptor alpha (Homo sapiens) (UniProt P10276); experiment: ATG_DR5_RAR_CIS: Attagene CIS-FACTORIAL HepG2 Assay for human Retinoic Acid Receptor Alpha (RARE), DR5 submotif (AID 2282934); details: HepG2 Attagene cis-factorial RARE DR5 reporter, mRNA; actives raise or lower the signal
# Chain of Retinoic acid receptor alpha (Homo sapiens) (P10276 whole entry, looked up): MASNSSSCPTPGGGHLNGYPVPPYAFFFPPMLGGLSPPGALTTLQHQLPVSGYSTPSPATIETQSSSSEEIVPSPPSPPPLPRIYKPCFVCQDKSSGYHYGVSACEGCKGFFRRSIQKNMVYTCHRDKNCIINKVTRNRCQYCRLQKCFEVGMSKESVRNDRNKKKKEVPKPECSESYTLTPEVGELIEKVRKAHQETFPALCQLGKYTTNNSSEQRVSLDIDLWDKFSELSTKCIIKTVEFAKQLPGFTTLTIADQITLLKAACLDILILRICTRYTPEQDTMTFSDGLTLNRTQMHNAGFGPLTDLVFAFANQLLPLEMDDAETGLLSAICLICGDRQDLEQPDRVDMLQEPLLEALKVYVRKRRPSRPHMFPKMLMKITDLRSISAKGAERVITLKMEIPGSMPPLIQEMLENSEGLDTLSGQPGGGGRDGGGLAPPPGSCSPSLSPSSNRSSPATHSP
# Method in brief: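 After 24 h of chemical exposure, transiently transfected HepG2 cells were lysed for total RNA; the DR5-regulated reporter transcript was quantified via RT-PCR and capillary electrophoresis, with activity fitted bidirectionally against DMSO.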
# [10] = target: Transcription factor E2F1 (Homo sapiens) (UniProt Q01094); experiment: ATG_E2F_CIS: Attagene CIS-FACTORIAL HepG2 Assay for human E2F Transcription Factor 1 (AID 2282935); details: HepG2 Attagene cis-reporter, E2F reporter RNA transcripts; actives raise or lower the signal
# Chain of Transcription factor E2F1 (Homo sapiens) (Q01094 whole entry, looked up): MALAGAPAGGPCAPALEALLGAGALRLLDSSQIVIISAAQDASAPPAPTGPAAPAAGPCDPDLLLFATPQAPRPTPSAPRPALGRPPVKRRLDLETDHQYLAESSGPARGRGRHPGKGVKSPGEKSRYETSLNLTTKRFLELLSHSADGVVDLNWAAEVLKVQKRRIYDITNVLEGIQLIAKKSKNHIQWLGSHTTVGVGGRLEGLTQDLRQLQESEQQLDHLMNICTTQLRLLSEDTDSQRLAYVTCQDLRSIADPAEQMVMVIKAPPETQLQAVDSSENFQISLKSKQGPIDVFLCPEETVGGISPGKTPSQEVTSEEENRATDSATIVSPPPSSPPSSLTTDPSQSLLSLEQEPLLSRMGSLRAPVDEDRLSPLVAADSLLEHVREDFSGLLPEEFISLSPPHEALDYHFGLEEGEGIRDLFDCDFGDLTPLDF
# Method in brief: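 Liver-derived HepG2 cells expressing transfected promoter-driven reporter units received test chemical for 24 hours. Signal gains or losses were fitted bidirectionally against DMSO.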
# [11] = ATG_E_Box_CIS: Attagene CIS-FACTORIAL HepG2 Assay for human Enhancer Box (E-box) (AID 2282936); details: HepG2 E-box cis-reporter transcription, actives raise or lower the signal
# Method in brief: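 In this cell-based setup, HepG2 cells bearing transfected promoter-driven reporter units were exposed to chemicals for 24 h; reporter transcripts were amplified, 6-FAM-labelled, cut with HpaI and sized by capillary electrophoresis.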
# [12] = ATG_M_61_CIS: Attagene CIS-FACTORIAL HepG2 Assay for M61 Transcription Factor (Internal Marker) (AID 2282937); details: HepG2 Attagene CIS-FACTORIAL M61 internal marker reporter; actives raise or lower the signal
# Method in brief: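 Readout: fluorescent reporter mRNA fragments resolved by capillary electrophoresis after RT-PCR. Transiently transfected human HepG2 cells carried MRTU constructs reporting endogenous TF activity; 24 h chemical exposure; gain or loss of signal fitted relative to DMSO.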
# [13] = ATG_EGR_CIS: Attagene CIS-FACTORIAL HepG2 Assay for human Early Growth Response 1 (EGR1) (AID 2282938); details: HepG2 Attagene CIS-FACTORIAL EGR reporter mRNA; actives raise or lower the signal
# Method in brief: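 Read-out: fluorescent reporter-mRNA fragments resolved by capillary electrophoresis after RT-PCR, 24 h post-dose in transiently transfected HepG2. Endogenous transcription-factor activity reported via cis-element-regulated reporter units; gain or loss fitted relative to DMSO.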
# [14] = ATG_M_19_CIS: Attagene CIS-FACTORIAL HepG2 Assay for M19 Transcription Factor (Internal Marker) (AID 2282939); details: HepG2 Attagene CIS-FACTORIAL M19 internal marker reporter; actives raise or lower the signal
# Method in brief: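 HepG2 cells transiently transfected with cis-regulated multiple reporter transcription units were dosed for 24 h; reporter mRNA was quantified by RT-PCR, 6-FAM primer-extension labelling, HpaI digestion and capillary electrophoresis, with bidirectional fitting against DMSO baseline.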
# [15] = ATG_ERE_CIS: Attagene CIS-FACTORIAL HepG2 Assay for Estrogen Response Element (ERE) (AID 2282940); details: HepG2 ERE cis-reporter, Attagene RNA transcript; actives raise or lower the signal
# Method in brief: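 HepG2 cells transiently transfected with cis-promoter-driven multiplexed reporter transcription units report endogenous TF activity. After 24 h compound exposure, reporter mRNA is quantified by RT-PCR with capillary electrophoresis fluorescence; bidirectional fitting versus DMSO baseline.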
# [16] = ATG_Ets_CIS: Attagene CIS-FACTORIAL HepG2 Assay for human Erythroblast Transformation Specific (ETS) (AID 2282941); details: HepG2 ETS cis-reporter transcription, actives raise or lower the signal
# Method in brief: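 Endogenous transcription factor activity read as reporter mRNA via RT-PCR and capillary electrophoresis, with gain or loss fitted bidirectionally against DMSO. Human HepG2 liver cells, transiently transfected CIS reporter constructs, 24 h exposure.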
# [17] = target: Hepatocyte nuclear factor 3-beta (Homo sapiens) (UniProt Q9Y261); experiment: ATG_FoxA2_CIS: Attagene CIS-FACTORIAL HepG2 Assay for human Forkhead box A2 (FOXA2) (AID 2282942); details: HepG2 cis-reporter transcription factor activity, 24 h; actives raise or lower the signal
# Chain of Hepatocyte nuclear factor 3-beta (Homo sapiens) (Q9Y261 whole entry, looked up): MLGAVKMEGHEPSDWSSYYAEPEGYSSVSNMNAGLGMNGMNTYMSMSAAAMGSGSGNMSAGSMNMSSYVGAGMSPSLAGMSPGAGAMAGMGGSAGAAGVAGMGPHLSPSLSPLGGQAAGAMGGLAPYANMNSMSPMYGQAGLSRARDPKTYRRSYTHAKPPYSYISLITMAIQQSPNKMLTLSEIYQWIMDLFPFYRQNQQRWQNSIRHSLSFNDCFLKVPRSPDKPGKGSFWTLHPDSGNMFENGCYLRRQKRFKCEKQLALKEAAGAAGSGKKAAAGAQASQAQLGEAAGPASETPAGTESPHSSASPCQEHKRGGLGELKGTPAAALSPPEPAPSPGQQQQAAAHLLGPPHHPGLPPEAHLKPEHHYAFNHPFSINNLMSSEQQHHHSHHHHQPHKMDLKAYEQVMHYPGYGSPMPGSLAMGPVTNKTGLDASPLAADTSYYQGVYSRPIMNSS
# Method in brief: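 Readout: fluorescent reporter transcripts resolved by capillary electrophoresis after RT-PCR. Transiently transfected HepG2, 24 h compound exposure, endogenous TF activity at cis promoter elements. Gain or loss of signal fitted relative to DMSO.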
# [18] = ATG_FoxO_CIS: Attagene CIS-FACTORIAL HepG2 Assay for human Forkhead box O (FoxO) (AID 2282943); details: HepG2 Attagene cis-reporter, FoxO element, mRNA; actives raise or lower the signal
# Method in brief: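 Transfected HepG2 reporter cells exposed to test chemical for 24 h; reporter RNA measured by reverse transcription, PCR and fluorescent capillary electrophoresis; curves fitted for increases and decreases against DMSO.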
# [19] = ATG_GATA_CIS: Attagene CIS-FACTORIAL HepG2 Assay for human GATA Binding Protein (AID 2282944); details: HepG2 GATA cis-element reporter, Attagene multiplex mRNA; actives raise or lower the signal
# Method in brief: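 HepG2 cells transiently transfected with multiplexed cis-element reporter units reflecting endogenous transcription factor activity; reporter mRNA measured after 24 h dosing by RT-PCR, 6-FAM labeling, HpaI digestion and capillary electrophoresis. Bidirectional fitting versus DMSO baseline.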
# [20] = ATG_CRE_CIS: Attagene CIS-FACTORIAL HepG2 Assay for human cAMP Responsive Element (CRE) binding protein 3 (AID 2282926); details: HepG2 CRE cis-reporter, Attagene multiplexed mRNA; actives raise or lower the signal
# Method in brief: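 Liver-derived HepG2, transfected with a CRE-containing reporter panel, exposed 24 h; transcript levels sized and quantified by capillary electrophoresis of labelled amplicons; signal changes either way referenced to vehicle.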
structure (smiles),measurement,setting,value
Cc1ccc(C)c(O)c1C,outcome,[1],inactive
same,outcome,[2],inactive
same,outcome,[3],inactive
same,outcome,[4],inactive
same,outcome,[5],inactive
same,outcome,[6],inactive
same,outcome,[7],inactive
same,outcome,[8],inactive
same,outcome,[9],inactive
same,outcome,[10],inactive
same,outcome,[11],inactive
same,outcome,[12],inactive
same,outcome,[13],inactive
same,outcome,[14],inactive
same,outcome,[15],inactive
same,outcome,[16],inactive
same,outcome,[17],inactive
same,outcome,[18],inactive
same,outcome,[19],inactive
Nc1ccc(S(=O)(=O)c2ccc(N)cc2)cc1,outcome,[1],inactive
same,outcome,[2],inactive
same,outcome,[3],inactive
same,outcome,[4],inactive
same,outcome,[5],inactive
same,outcome,[6],inactive
same,outcome,[7],inactive
same,outcome,[8],inactive
same,outcome,[9],inactive
same,outcome,[10],inactive
same,outcome,[11],inactive
same,outcome,[12],inactive
same,outcome,[13],inactive
same,outcome,[14],inactive
same,AC50,[15],100 µM (active)
same,outcome,[16],inactive
same,outcome,[17],inactive
same,outcome,[18],inactive
same,outcome,[19],inactive
COCCOCCOC,outcome,[1],inactive
same,outcome,[20],inactive
same,outcome,[3],inactive
same,outcome,[4],inactive
same,outcome,[5],inactive
same,outcome,[6],inactive
same,outcome,[7],inactive
same,outcome,[8],inactive
same,outcome,[9],inactive
same,outcome,[10],inactive
same,outcome,[11],inactive
same,outcome,[12],inactive
same,outcome,[13],inactive
same,outcome,[14],inactive
same,outcome,[15],inactive
same,outcome,[16],inactive
same,outcome,[18],inactive
same,outcome,[19],inactive
